HepG2 viability: HepG2 cytotoxicity, counter-screen for TGF-b inhibitors; HepG2 CAGA-GFP viability, ATP luminescence, 18 h; actives 0.76% (n = 410,000); AID 588856; Potency, µM (highest dose often 46.1 µM), actives largely listed as cytotoxic
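CellTiter-Glo luminescence gave cytotoxicity after 18 hours at 37 degrees C. The cells were HepG2 CAGA-GFP in 1% FBS DMEM, stimulated with 500 pg/mL TGF-beta after compound addition. %Activity was normalised to no-cell wells (complete cell-killing) and DMSO (no toxicity), and curves were fitted and classified.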
IL1B secr inh: inhibitors of inflammasome signaling (IL-1 beta secretion); THP-1 LPS/ATP IL-1B secretion, AlphaLISA, 16 h; hits give low values; activity change, % at 57.5 µM; actives 4.7% (n = 360,000); AID 743279; in the data active = activity change below about -50%; inconclusive = mostly about -30% to -49%
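THP-1 cells pretreated 1 hr with compounds (up to 57.5 uM final), then stimulated with LPS (250 ng/mL final) plus ATP (1.25 mM final); secreted IL-1B measured by AlphaLISA after 16 hr, decreased signal indicating inhibition.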
TGFb inhibitor: TGF-b pathway inhibition; HepG2 CAGA-GFP TGF-b/SMAD3 reporter, GFP fluorescence, 18 h; TGF-beta stimulated, 500 pg/mL final; Potency, µM (doses to about 46.1 µM), usual class: inhibitors; actives 1.2% (n = 410,000); note: nearly all actives have a fitted effect of over 65% in size
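HEPG2 CAGA-GFP, 1000 cells/well; 2 h settle, 37 C; cpd via pin tool; TGF-b 500 pg/mL final; 18 h, 37 C; GFP imaging ex488/em500-530; %Activity normalised to -TGF-b and +DMSO controls; CRC fit, curve class.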
DT40 TDP1 CPT: DT40-hTDP1 cell growth loss with CPT; chicken DT40 Tdp1-/-;hTDP1 cells + 20 nM CPT, ATP luminescence, 48 h; Potency, µM (top dose mostly 46.2 µM), actives largely listed as inhibitors; actives 12% (n = 420,000); note: nearly all actives have a fitted effect of over 55% in size
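Chicken DT40 Tdp1-/- cells stably complemented with human TDP1 were seeded at 400 cells/well in medium containing 20 nM camptothecin, exposed to pin-transferred compounds, and grown at 37 °C for at least 48 hr. Viability was read as ATP luminescence.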
DT40 TDP1 no CPT: qHTS for Inhibitors of human tyrosyl-DNA phosphodiesterase 1 (TDP1): qHTS in cells in absence of CPT | Potency, µM (doses to about 46.2 µM), usual class: inhibitors | actives 15% (n = 420,000) | DT40 Tdp1-/- hTDP1 cells, no CPT, ATP luminescence, 48 h | AID 686978, 2013; note: nearly all actives have a fitted effect of over 55% in size
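Growth of hTDP1-complemented DT40 Tdp1-knockout cells is measured by ATP luminescence after at least 48 hr compound exposure at 37 °C, with DMSO substituting for the 20 nM CPT used in the parallel screen.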
TDP1 block: blocks human tyrosyl-DNA phosphodiesterase 1; Q9NUW8; recombinant TDP1, AlphaScreen DNA substrate cleavage; Potency, µM (titrated, usually from 130 µM), most hits filed as inhibitors; actives 0.28% (n = 350,000); note: nearly all actives have a fitted effect of over 40% in size
Target sequence (Q9NUW8 whole entry, looked up): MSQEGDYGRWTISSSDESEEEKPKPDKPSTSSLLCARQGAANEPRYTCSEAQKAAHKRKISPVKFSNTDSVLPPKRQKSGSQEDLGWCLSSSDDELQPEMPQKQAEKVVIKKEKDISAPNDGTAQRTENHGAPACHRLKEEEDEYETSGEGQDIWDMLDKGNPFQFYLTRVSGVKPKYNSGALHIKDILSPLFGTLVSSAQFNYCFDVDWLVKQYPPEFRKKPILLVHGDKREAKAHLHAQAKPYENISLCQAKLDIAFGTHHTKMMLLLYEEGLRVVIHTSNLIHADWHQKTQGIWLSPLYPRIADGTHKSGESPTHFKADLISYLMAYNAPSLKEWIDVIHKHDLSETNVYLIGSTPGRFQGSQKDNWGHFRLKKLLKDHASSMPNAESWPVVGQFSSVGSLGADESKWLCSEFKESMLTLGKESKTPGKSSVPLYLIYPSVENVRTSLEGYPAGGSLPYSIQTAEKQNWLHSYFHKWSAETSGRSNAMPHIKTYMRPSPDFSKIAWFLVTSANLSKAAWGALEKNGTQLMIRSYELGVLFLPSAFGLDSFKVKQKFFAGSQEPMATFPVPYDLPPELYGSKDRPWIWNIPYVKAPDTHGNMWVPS
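Signal: AlphaScreen proximity between streptavidin donor and anti-FITC acceptor beads on intact substrate. Reaction: Tdp1 1 nM, substrate 15 nM final, 5 min RT after 15 min compound preincubation.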
Hits are given with their value; . = inactive; ? = inconclusive; / = not tested or not shown; ! = not active in a repeat; [ ] = remark or other dose. An excerpt weighted towards active compounds, which were near 18% of everything screened. Unless noted, calls come from the whole dose curve; as a rule, active = well fitted curve in the direction sought with a large enough effect; inconclusive = small, poorly fitted or top-dose-only effect, or another doubt; inactive = no such curve, though single readings can be large; an effect the other way counts as inactive or inconclusive.

SMILES	HepG2 viability	IL1B secr inh	TGFb inhibitor	DT40 TDP1 CPT	DT40 TDP1 no CPT	TDP1 block
OC(COC(c1ccccc1)c1ccccc1)CN1CCOCC1 (configuration not stated)	.	.	.	?	?	.
C[C@@H](C(=O)O)c1ccc(C(=O)c2cccs2)cc1	/	/	/	/	/	.
COc1ccc(NC(=O)Nc2cccc(C(F)(F)F)c2)cn1	.	?	?	?	21µM	.
OC(c1ccc(OCc2ccccc2)cc1)c1nnc(-c2ccccc2)o1 (configuration not stated)	.	.	.	20.6µM	16.4µM	.
CC(C)c1cc(=O)oc2c3c4c(cc12)CCCN4CCC3	.	.	.	16µM	?	.
O=C(Oc1ccccc1)N1CCC2(CC1)CCN(c1ccccc1)CC2	/	/	/	?	18µM	/
CCCCc1nc2sc3c(=O)[nH]c(=S)[nH]c3c2c2c1CCC2	.	.	.	.	.	/
CNC[C@H](O)c1ccc(O)c(O)c1	.	?	.	8.4µM!	12µM!	45µM!
Cc1cc(C)cc(NC(=O)CN2C(=O)CSc3ccc(S(=O)(=O)N4CCCC4)cc32)c1	.	/	.	?	?	.
O=C(NCCc1ccc(Cl)cc1)c1cccn1-c1nnc(N2CCCCC2)s1	.	/	?	?	23.1µM	.
CCCNC(=O)c1cc(C2CCCCN2C(=O)c2ccc(C(C)C)cc2)on1 (configuration not stated)	.	.	.	21µM	10µM	/
CC(=O)N1N=C(c2ccccc2)CC1c1cn(C)c2ccccc12 (configuration not stated)	.	?	.	?	21µM	.
COc1ccc(Nc2cc(C)c3c(O)cccc3n2)cc1	.	?	?	21µM	10µM	/
COc1ccc(-c2cc(CNc3nc(NCc4ccccc4OC)nc4ccsc34)on2)cc1	.	.	?	16µM	26µM	/
C#CCNC(=O)C1=C[C@H](c2cn(C(C)=O)c3ccccc23)C[C@H](OCc2ccc(CO)cc2)O1	.	.	?	18µM	16µM	.
Cc1ccc(S(=O)(=O)CCC(=O)Nc2nc(-c3ccncc3)cs2)cc1	.	?	.	23µM	18µM	.
COc1ccc(Cn2c(SCc3ccc(C)cc3)nc3cc(OC)c(OC)cc3c2=N)cc1Cl	5.6µM	-121	?	4.1µM	2.3µM	.
Nc1cc(N)nc(SCC(=O)Nc2ccc3c(c2)OCO3)n1	.	.	.	.	.	/
CC1CCc2sc(C(=O)N3CCC(C(N)=O)CC3)cc2C1 (configuration not stated)	.	.	.	.	.	.
Cc1ccccc1Nc1nc(N)nc(CSCC(=O)Nc2cccc(Br)c2)n1	.	.	?	?	16.4µM	.
COC(=O)CCCn1c(C)cc(C(=O)CCl)c1C	.	-93	?	6.5µM	10µM	.
Cc1ccc([N+](=O)[O-])c(OCCCN2CCC(Cc3ccccc3)CC2)c1	.	-60.3	?	20.6µM	20.6µM	/
Cc1ccc2[nH]c(C)c(CCNC(=O)c3cc4cc(Br)ccc4oc3=O)c2c1	.	/	.	/	/	.
CC(NC(=S)NC(=O)c1cccs1)c1ccccc1 (configuration not stated)	.	?	.	.	18µM	.
COc1cccc(C(C)(O)c2nc(-c3cnc4ccccc4c3)cs2)c1 (configuration not stated)	.	.	.	16µM	18µM	/
SMILES	HepG2 viability	IL1B secr inh	TGFb inhibitor	DT40 TDP1 CPT	DT40 TDP1 no CPT	TDP1 block
CCCOc1ccc(NC(=O)CC2C(=O)N(c3ccc(OC)cc3)C(=O)N2CCc2ccncc2)cc1 (configuration not stated)	.	/	.	?	?	.
CCOC(=O)C1CCN(c2ncnc3c2nnn3Cc2ccccc2Cl)CC1	.	.	.	.	.	.
C[C@@H]1CN([C@H](C)CO)C(=O)c2cc(Br)cnc2O[C@H]1CN(C)C(=O)CC1CC1	.	.	.	.	.	/
Cc1cccc(NC(=O)CSCC(=O)Nc2ccc(S(=O)(=O)N3CCCC3)cc2)c1	.	.	.	.	.	/
COc1ccccc1CN1C(=O)c2cccc3cccc(c23)C1=O	.	.	.	.	?	.
COc1cc2oc(=O)c(CC(=O)NCCc3ccccc3)c(C)c2cc1Cl	.	/	.	.	.	.
O=S(=O)(NCC(c1cccs1)S(=O)(=O)c1ccccc1)c1ccc(F)cc1 (configuration not stated)	.	/	4µM	1.6µM	2.3µM	.
COc1ccc(OCCNC(=O)C2(C)CCN2Cc2ccc3ccccc3c2)cc1 (configuration not stated)	.	.	14µM	29µM	16µM	/
COc1ccccc1N1CCN(C2CCCN(C(=O)c3ccsc3)C2)CC1 (configuration not stated)	.	.	.	?	?	/
COc1ccc(C(O)c2nc3ccccc3n2C)cc1OC (configuration not stated)	.	.	.	9.2µM	12µM	.
Cc1ccc(-c2c(CN3CCN(c4cccc(C)c4)C(C)C3)csc2C)cc1 (configuration not stated)	.	/	?	?	16µM	.
OCCCCCCNc1ccc(CCO)cc1	.	.	.	.	.	/
O=C(/C=C/c1ccc2c(c1)OCO2)N1CCOCC1	.	.	.	.	.	.
CC1CC(=O)Nc2ccccc2N1C(=O)CSc1ncnc2sccc12 (configuration not stated)	.	.	.	.	.	.
O=c1[nH]c(=O)c2cc([N+](=O)[O-])cc([N+](=O)[O-])c2[nH]1	.	-74	.	?	?	.
Cc1cccc(N2CCN(C(=O)c3ccncc3)CC2C)c1 (configuration not stated)	.	.	.	.	.	.
COCc1c(Br)c(C)nc(OCC(=O)N/N=C/c2cc(C)n(-c3ccc([N+](=O)[O-])cc3)c2C)c1C#N	.	.	.	?	.	.
Cc1cccc(NC(=O)NCC2CCN(c3ccc(S(=O)(=O)N4CCOCC4)cc3)CC2)c1	.	.	.	?	?	.
Cc1ccc(C)n1-n1cnc2scc(-c3cccs3)c2c1=O	.	.	.	.	.	.
COc1ccc(CCNc2oc(COc3ccc(Br)cc3)nc2C#N)cc1OC	.	.	?	18µM	21µM	.
O=C(c1cc(C2CCCCN2C(=O)CCCc2ccccc2)on1)N1CCOCC1 (configuration not stated)	.	.	.	?	?	/
Nc1c(C(=O)NCc2ccc(F)cc2)c2nc3ccccc3nc2n1CCCN1CCOCC1	18µM	.	?	?	18µM	.

Assay outcomes (PubChem)
